Bioassay records: PubChem BioAssay, National Center for Advancing Translational Sciences (NCATS)
This is a sample that favours compounds with a hit; in the whole collection about 8% have one here.
HCV inh – blocks hepatitis C virus; Huh7.5.1 HCVcc-Cre infection, luciferase reporter, 44 h; Potency, µM (top dose mostly 41.8 µM), hits mostly inhibitors; actives 3.4% (n = 340,000); AID 651820; active = well fitted inhibition curve with a large enough effect; inconclusive = small, poorly fitted or top-dose-only effect, or another doubt; inactive = no such curve, though single readings can be large or run the other way
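Infectious HCV cell culture screen: compound-treated cells (1,000/well, pre-plated 4 h) are infected with HCVcc-Cre at roughly 0.5 moi and grown 44 h. Infection is quantified by luciferase signal after 15 min substrate incubation at room temperature.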
HCMV antiviral – blocks human cytomegalovirus replication; actives 4.5% (n = 410,000); HFF cells, HCMV-luciferase reporter, 72 h; active compounds read low; activity change, negative = inhibition, % at 57.5 µM; AID 1259415; in the data active = activity change below about -60%; inconclusive = no clear call, values can overlap the other calls; inactive = above about -39%
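Inhibition of viral replication was scored as loss of reporter luminescence in HFFs infected with HCMV-luciferase (MOI 1 PFU/cell) for 72 h; compounds tested at 2 doses, normalized to buffer and Salinomycin controls.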
SARS PLpro yeast – blocks SARS-CoV papain-like protease in a yeast assay; Potency, µM (series often up to 32.9 µM), most hits filed as activators; S. cerevisiae expressing SARS-CoV PLpro, growth rescue; actives 0.19% (n = 330,000); calls by dose curve; note: nearly all actives have a fitted effect of over 55% in size
Lassa entry inh – Lassa virus entry inhibition; Lassa virus pseudotype entry inhibition, cell reporter; Potency, µM (top dose mostly 37.9 µM), actives largely listed as inhibitors; actives 1.2% (n = 300,000); calls by dose curve; tested in HEK293 cells; note: nearly all actives have a fitted effect of over 50% in size
MARV entry inh – inhibitors of Marburg virus binding or cell entry; AID 540276; actives 1.8% (n = 300,000); Marburg virus pseudotyped entry inhibition, cell reporter; Potency, µM (titrated, usually from 37.8 µM), actives largely listed as inhibitors; calls by dose curve; tested in HEK293 cells
FMDV inh – blocks foot and mouth disease virus; Potency, µM (series often up to 57.9 µM), hits mostly inhibitors; actives 1.2% (n = 410,000); AID 1159524; FMDV antiviral cell-based qHTS; calls by dose curve; tested in HEK293T cells; note: read-out not given here; nearly all actives have a fitted effect of over 45% in size
A number is an active result.

Screening COC(=O)CNC(c1ccccc1Cl)c1cc(Br)ccc1NS(=O)(=O)c1ccc(C)cc1 (stereo not given) returned HCV inh inconclusive, HCMV antiviral -70, SARS PLpro yeast inactive, Lassa entry inh inconclusive, MARV entry inh inconclusive and FMDV inh inactive.
For COCc1cc(N2CCN(C(=O)OC(C)(C)C)C[C@H]2C)ccc1N1CC[C@H](O)C1 the results were HCMV antiviral inactive.
Screening COc1ccc(S(=O)(=O)n2ccc(-c3ccc4c(c3)CCC(C)(C)O4)n2)cc1 returned HCV inh inactive, HCMV antiviral -85, SARS PLpro yeast inactive, Lassa entry inh inconclusive, MARV entry inh inconclusive and FMDV inh inactive.
`O=C(Nc1ccc(-c2cc(C(F)(F)F)nn2-c2ccccc2)cc1)c1cccc(F)c1` gave HCMV antiviral -95, Lassa entry inh inconclusive, MARV entry inh inconclusive and FMDV inh inactive.
Screening CCOc1cc(/C=C\[N+](=O)[O-])ccc1OCC(=O)N1CCOCC1 returned HCV inh inconclusive, HCMV antiviral -92, SARS PLpro yeast inactive, Lassa entry inh inactive, MARV entry inh inactive and FMDV inh 8.9µM.
Screening N#Cc1ccc(NC(=O)Nc2cccc(C#N)c2)cc1 returned HCV inh 10µM, HCMV antiviral inactive, SARS PLpro yeast inactive and FMDV inh inconclusive.
`Cc1cccc(C(=O)N2CCc3cc(-c4csc(NC(=O)CN5CCCC5)n4)ccc32)c1` gave HCV inh inconclusive, HCMV antiviral inactive, SARS PLpro yeast inactive, MARV entry inh inconclusive and FMDV inh inconclusive.
Screening CCOc1ccc(-c2nc(C#N)c(NCC3CCCO3)o2)cc1 (stereo not given) returned HCV inh inactive, HCMV antiviral inactive, SARS PLpro yeast inactive, Lassa entry inh inactive, MARV entry inh inactive and FMDV inh inactive.
For C=CCn1c(SCC(=O)c2ccc(O)c(O)c2)nnc1-c1cccc(Cl)c1 the results were HCV inh 4µM, HCMV antiviral inactive, SARS PLpro yeast inactive and FMDV inh inactive.
`COc1ccc(-n2c(SCCNCCO)nc3sc4c(c3c2=O)CCCC4)cc1` gave HCV inh 2.8µM, HCMV antiviral inactive, SARS PLpro yeast inactive, Lassa entry inh inconclusive, MARV entry inh inconclusive and FMDV inh inactive.
For CN(C)S(=O)(=O)c1ccc2c(c1)N(CC(=O)N1CCN(c3ccccc3F)CC1)CCS2 the results were HCMV antiviral inactive, Lassa entry inh inactive and FMDV inh inactive.
CCOC(=O)C1(Cc2ccc(Cl)cc2)CCN(Cc2ccon2)CC1 was read as HCV inh inactive, HCMV antiviral -66, SARS PLpro yeast inactive and FMDV inh inactive.
c1ccc(N2CCN(c3ccccc3)C2c2cccnc2)cc1 was read as HCV inh inactive, HCMV antiviral inactive, SARS PLpro yeast inactive, Lassa entry inh inactive, MARV entry inh inactive and FMDV inh 10µM.
For c1ccc2sc(SCc3ccc(-c4nnco4)cc3)nc2c1 the results were HCV inh inconclusive, HCMV antiviral inactive, SARS PLpro yeast inactive, Lassa entry inh 11.2µM, MARV entry inh inconclusive and FMDV inh inactive.
Screening Cc1cc(C)cc(Nc2nc(-c3ccc(S(=O)(=O)N4CCCC4)cc3)cs2)c1 returned HCV inh 10µM, HCMV antiviral -77, SARS PLpro yeast inactive, Lassa entry inh inconclusive, MARV entry inh inconclusive and FMDV inh inconclusive.
For COc1cccc(NS(=O)(=O)c2ccc3c(c2)n(C)c(=O)n3C)c1 the results were HCMV antiviral inactive, Lassa entry inh inactive, MARV entry inh inconclusive and FMDV inh inactive.
For O=C(NN=C1C[C@@H](O)[C@H](O)[C@H]2[C@@H]3C(=O)N(C4CCCCC4)C(=O)[C@@H]3CC[C@@H]12)OCc1ccccc1 the results were MARV entry inh inactive.
Screening COCCCNC(=O)c1csc([C@@H]2C[C@H](O)[C@@H](CO)O2)n1 returned HCMV antiviral inactive and FMDV inh inactive.
For CC1CCc2nc(NC(=O)C3COc4ccccc4O3)sc2C1 (stereo not given) the results were HCV inh inconclusive, HCMV antiviral -76, SARS PLpro yeast inactive and FMDV inh 16µM.
Screening Cc1cccc(C)c1NC(=S)N1CCC(N(C)CC2CCCO2)CC1 (stereo not given) returned HCV inh inactive, HCMV antiviral inactive, SARS PLpro yeast inactive, Lassa entry inh inactive, MARV entry inh inactive and FMDV inh inactive.
`CCOc1ccccc1-c1nc(-c2ccc(NC(=O)Cc3ccccc3OC)cc2)no1` gave HCV inh inconclusive, HCMV antiviral inactive, SARS PLpro yeast inactive, Lassa entry inh inactive, MARV entry inh inactive and FMDV inh inactive.
`CCC[C@H]1[C@@H](NC(=O)Nc2ccc(C#N)cc2)CC[C@@]23CCCN2C(=O)CCC[C@@H]13` gave HCMV antiviral inactive.
Cc1ccc(S(=O)(=O)N2[C@@H](Cc3ccccc3)CO[C@H]2CC(=O)c2ccccc2)cc1 was read as HCMV antiviral -69 and FMDV inh inactive.
`CC1S/C(=C(\C#N)C(=O)NCc2ccco2)N(c2ccc(F)cc2)C1=O` (stereo not given) gave HCV inh inactive, HCMV antiviral -97, SARS PLpro yeast inactive, Lassa entry inh inconclusive, MARV entry inh inactive and FMDV inh inactive.
OCc1cn(Cc2ccc(O)c3ncccc23)cn1 was read as SARS PLpro yeast inactive.
Cc1cccc(-n2c(C)cc(/C=N/NC(=O)c3ccc(CN4CCOCC4)cc3)c2C)c1 was read as HCV inh 10µM, HCMV antiviral inactive, SARS PLpro yeast inactive, Lassa entry inh inactive, MARV entry inh inactive and FMDV inh inconclusive.
For Cc1nnsc1S(=O)c1ccc(F)cc1 (stereo not given) the results were HCV inh inactive, HCMV antiviral -68.9, SARS PLpro yeast inactive and FMDV inh inconclusive.
`O=C(COc1ccc(NC(=O)c2ccccc2)cc1)c1ccccc1` gave HCV inh inactive, HCMV antiviral inactive, SARS PLpro yeast inactive and FMDV inh inactive.
`CN1CCN(c2ccc([N+](=O)[O-])cc2C(=O)c2ccc(Br)cc2)CC1` gave HCV inh inactive, HCMV antiviral inconclusive, SARS PLpro yeast inactive, Lassa entry inh inconclusive, MARV entry inh inconclusive and FMDV inh inactive.
Cc1ccc(S(=O)(=O)N2CCCCC2)cc1NC(=O)CCCOc1ccccc1 was read as HCV inh 10µM, HCMV antiviral inactive, SARS PLpro yeast inactive, Lassa entry inh inconclusive, MARV entry inh inactive and FMDV inh inactive.
For COc1cc(/C=C2\CCc3ccccc3C2=O)cc(OC)c1OC the results were HCV inh inconclusive, HCMV antiviral -74.3, SARS PLpro yeast inactive, Lassa entry inh inconclusive, MARV entry inh inconclusive and FMDV inh inactive.
